SMILES strings stand for the structures.

For experiment [1], the target named is Protein kinase C gamma type (Homo sapiens) (UniProt P05129). As to conditions: at 1 µM.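 Note: each value is an averaged percent inhibition of the enzyme.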
Experiment [2] deals with T1, Protein kinase C iota type (Homo sapiens) (UniProt P41743).
T1 sequence (whole entry): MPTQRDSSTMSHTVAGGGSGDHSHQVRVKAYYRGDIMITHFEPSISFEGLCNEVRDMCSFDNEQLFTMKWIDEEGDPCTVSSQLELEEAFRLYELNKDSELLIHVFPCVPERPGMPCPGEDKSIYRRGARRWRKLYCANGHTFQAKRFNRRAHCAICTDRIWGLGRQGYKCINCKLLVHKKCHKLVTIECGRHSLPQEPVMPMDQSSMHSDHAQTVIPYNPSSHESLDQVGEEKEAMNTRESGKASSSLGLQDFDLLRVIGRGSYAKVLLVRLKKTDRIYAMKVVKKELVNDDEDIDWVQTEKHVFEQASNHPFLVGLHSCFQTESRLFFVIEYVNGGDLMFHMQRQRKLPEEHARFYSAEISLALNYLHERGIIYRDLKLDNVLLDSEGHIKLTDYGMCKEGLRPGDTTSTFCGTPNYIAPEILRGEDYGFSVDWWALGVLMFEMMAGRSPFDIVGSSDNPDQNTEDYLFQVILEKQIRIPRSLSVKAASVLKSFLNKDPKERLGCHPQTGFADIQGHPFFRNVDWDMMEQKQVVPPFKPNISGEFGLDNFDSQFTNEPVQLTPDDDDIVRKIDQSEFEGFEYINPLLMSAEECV
As to conditions: at 0.1 µM.

Experiment [3] addresses T1, Protein kinase C iota type (Homo sapiens). The conditions noted are these: at 1 µM.
Experiment [4] has as its target Protein kinase C theta type (Homo sapiens) (UniProt Q04759). As to conditions: at 0.1 µM.
Experiment [5] has the same target. The conditions noted are these: at 1 µM.
Experiment [6] addresses Protein kinase C beta type (Homo sapiens) (UniProt P05771). As to conditions: at 0.1 µM.
Experiment [7] shares this target. As to conditions: at 1 µM.
The target of experiment [8] is T2, Serine/threonine-protein kinase D1 (Homo sapiens) (UniProt Q15139).
T2 sequence (whole entry): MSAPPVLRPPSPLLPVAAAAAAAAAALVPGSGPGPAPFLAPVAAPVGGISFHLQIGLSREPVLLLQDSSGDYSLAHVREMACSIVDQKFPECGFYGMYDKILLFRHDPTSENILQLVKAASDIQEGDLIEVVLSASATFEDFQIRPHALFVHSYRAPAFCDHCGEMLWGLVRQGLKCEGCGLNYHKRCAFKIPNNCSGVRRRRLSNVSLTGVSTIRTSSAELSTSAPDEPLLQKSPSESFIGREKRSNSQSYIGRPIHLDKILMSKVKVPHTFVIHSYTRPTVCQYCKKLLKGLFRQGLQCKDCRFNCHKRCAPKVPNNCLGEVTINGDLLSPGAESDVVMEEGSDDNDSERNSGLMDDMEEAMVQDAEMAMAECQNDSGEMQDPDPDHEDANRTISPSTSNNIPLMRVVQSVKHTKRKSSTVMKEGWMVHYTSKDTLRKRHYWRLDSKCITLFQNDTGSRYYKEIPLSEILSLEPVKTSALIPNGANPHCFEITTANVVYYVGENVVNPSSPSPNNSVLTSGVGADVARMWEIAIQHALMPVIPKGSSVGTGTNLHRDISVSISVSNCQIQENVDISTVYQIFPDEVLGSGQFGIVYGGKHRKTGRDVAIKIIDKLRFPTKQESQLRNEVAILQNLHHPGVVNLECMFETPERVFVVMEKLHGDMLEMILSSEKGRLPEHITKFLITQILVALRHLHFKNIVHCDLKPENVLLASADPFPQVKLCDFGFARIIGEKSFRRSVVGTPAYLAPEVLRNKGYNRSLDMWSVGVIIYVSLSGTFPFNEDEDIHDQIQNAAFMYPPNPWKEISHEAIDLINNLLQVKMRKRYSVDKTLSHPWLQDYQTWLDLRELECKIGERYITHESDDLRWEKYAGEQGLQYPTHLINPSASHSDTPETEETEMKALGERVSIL
The conditions noted are these: at 0.1 µM.

Experiment [9] addresses T2, Serine/threonine-protein kinase D1 (Homo sapiens). As to conditions: at 1 µM.
The target in experiment [10] is T3, Serine/threonine-protein kinase D2 (Homo sapiens) (UniProt Q9BZL6).
T3 sequence (whole entry): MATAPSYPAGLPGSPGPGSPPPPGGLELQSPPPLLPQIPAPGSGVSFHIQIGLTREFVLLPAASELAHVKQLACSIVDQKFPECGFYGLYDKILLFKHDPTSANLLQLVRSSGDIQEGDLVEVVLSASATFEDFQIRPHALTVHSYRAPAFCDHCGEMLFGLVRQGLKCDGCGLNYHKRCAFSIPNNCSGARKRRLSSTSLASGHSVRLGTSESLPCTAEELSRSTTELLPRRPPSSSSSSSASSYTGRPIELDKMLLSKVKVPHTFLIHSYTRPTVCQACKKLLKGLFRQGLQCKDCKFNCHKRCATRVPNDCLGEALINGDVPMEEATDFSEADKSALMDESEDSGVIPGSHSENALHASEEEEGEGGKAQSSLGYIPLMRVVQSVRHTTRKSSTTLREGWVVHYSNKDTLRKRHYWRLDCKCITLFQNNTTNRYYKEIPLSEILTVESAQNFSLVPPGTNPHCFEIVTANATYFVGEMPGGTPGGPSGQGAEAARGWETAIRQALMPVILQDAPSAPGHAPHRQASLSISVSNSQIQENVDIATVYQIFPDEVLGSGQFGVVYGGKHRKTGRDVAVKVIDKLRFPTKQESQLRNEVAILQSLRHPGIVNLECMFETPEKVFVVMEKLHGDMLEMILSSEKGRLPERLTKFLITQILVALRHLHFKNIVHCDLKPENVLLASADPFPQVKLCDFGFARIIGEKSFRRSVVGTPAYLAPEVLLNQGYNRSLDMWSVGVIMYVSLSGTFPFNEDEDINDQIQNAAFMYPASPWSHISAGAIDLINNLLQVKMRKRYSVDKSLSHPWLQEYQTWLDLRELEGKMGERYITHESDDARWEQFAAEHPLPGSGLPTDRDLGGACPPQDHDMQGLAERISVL
As to conditions: at 0.1 µM.

The target of experiment [11] is T3, Serine/threonine-protein kinase D2 (Homo sapiens). The conditions noted are these: at 1 µM.
Experiment [12] concerns the target T4, Serine/threonine-protein kinase D3 (Homo sapiens) (UniProt O94806).
T4 sequence (whole entry): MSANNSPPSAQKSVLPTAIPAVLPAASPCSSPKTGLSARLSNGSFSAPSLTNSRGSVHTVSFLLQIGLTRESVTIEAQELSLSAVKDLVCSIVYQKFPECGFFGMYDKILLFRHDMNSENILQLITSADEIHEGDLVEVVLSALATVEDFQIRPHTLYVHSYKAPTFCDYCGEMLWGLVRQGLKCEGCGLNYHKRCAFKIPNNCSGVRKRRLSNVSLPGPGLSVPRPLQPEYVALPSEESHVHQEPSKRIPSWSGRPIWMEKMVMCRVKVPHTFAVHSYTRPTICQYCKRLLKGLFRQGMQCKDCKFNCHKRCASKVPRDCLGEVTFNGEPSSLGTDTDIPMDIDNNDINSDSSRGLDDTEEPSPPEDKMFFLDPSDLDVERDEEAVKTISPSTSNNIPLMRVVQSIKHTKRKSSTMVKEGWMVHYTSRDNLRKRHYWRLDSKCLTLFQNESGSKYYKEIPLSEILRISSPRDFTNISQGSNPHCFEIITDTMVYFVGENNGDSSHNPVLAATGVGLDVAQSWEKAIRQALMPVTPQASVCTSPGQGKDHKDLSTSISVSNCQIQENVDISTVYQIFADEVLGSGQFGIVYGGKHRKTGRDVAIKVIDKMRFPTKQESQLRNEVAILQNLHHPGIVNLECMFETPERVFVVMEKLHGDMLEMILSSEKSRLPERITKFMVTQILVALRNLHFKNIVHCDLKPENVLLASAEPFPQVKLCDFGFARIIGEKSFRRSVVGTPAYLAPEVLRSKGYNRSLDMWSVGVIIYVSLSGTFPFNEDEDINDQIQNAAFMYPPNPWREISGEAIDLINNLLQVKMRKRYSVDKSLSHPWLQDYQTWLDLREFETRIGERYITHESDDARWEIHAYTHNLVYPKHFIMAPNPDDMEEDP
As to conditions: at 0.1 µM.

For experiment [13], the target named is T4, Serine/threonine-protein kinase D3 (Homo sapiens). As to conditions: at 1 µM.
Experiment [14] concerns the target T5, cGMP-dependent protein kinase 1 (Homo sapiens) (UniProt Q13976).
T5 sequence (whole entry): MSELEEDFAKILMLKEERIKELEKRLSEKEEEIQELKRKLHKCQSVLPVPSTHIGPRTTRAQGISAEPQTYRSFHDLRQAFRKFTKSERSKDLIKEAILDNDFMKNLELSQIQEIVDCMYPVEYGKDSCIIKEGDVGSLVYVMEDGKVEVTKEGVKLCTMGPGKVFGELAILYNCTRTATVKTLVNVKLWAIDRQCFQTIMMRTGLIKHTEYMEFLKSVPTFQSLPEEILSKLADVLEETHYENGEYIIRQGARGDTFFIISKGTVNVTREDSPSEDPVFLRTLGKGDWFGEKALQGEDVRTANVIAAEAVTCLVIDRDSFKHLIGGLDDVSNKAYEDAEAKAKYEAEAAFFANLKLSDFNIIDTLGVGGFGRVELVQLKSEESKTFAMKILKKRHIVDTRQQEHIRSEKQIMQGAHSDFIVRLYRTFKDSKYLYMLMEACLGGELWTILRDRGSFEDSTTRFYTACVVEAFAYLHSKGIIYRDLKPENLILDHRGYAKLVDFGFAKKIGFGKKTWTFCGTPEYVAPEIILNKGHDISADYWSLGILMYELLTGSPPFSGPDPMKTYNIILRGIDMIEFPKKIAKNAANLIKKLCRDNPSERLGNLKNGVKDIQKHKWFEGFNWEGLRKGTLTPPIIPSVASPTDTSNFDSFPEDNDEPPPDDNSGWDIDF
The conditions noted are these: at 0.1 µM.

In experiment [15] the target is T5, cGMP-dependent protein kinase 1 (Homo sapiens). The conditions noted are these: at 1 µM.
For experiment [16], the target named is T6, cGMP-dependent protein kinase 2 (Homo sapiens) (UniProt Q13237).
T6 sequence (whole entry): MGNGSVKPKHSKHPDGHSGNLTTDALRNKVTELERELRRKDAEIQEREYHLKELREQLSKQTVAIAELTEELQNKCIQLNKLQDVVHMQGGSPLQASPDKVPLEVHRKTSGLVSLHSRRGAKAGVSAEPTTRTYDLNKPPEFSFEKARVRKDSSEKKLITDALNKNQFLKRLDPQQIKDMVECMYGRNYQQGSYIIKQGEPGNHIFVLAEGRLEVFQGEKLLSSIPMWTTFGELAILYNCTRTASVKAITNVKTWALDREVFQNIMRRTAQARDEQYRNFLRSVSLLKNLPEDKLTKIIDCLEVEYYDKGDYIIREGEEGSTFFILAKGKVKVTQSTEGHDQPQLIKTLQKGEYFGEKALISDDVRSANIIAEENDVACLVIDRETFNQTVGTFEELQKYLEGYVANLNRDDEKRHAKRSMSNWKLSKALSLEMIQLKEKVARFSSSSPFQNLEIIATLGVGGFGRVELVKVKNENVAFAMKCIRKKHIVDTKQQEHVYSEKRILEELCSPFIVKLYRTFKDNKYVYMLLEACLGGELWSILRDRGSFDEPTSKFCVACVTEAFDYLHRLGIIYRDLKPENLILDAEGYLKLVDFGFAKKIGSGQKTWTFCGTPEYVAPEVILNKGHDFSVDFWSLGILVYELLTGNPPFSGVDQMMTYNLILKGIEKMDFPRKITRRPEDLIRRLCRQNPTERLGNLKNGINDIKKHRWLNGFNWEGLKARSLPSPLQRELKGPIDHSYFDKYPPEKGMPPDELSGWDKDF
The conditions noted are these: at 0.1 µM.

In experiment [17] the target is T6, cGMP-dependent protein kinase 2 (Homo sapiens). As to conditions: at 1 µM.
Experiment [18] deals with T7, cAMP-dependent protein kinase catalytic subunit PRKX (Homo sapiens) (UniProt P51817).
T7 sequence (whole entry): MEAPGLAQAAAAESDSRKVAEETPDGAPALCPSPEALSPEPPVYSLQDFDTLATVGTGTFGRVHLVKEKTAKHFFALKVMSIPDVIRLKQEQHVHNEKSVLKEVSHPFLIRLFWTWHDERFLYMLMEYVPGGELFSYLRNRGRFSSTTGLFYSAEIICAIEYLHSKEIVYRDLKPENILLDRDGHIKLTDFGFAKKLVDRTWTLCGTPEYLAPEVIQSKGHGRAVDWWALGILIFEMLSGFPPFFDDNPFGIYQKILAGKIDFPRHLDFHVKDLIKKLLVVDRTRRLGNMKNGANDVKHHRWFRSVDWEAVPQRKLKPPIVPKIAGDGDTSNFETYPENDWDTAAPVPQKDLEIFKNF
The conditions noted are these: at 0.1 µM.

Experiment [19] deals with T7, cAMP-dependent protein kinase catalytic subunit PRKX (Homo sapiens). As to conditions: at 1 µM.
For experiment [20], the target named is Rho-associated protein kinase 1 (Homo sapiens) (UniProt Q13464). As to conditions: at 0.1 µM.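 Note: values are mean percent inhibition of ROCK1.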
Chain of Rho-associated protein kinase 1 (Homo sapiens) (Q13464 2-1354 limits assumed): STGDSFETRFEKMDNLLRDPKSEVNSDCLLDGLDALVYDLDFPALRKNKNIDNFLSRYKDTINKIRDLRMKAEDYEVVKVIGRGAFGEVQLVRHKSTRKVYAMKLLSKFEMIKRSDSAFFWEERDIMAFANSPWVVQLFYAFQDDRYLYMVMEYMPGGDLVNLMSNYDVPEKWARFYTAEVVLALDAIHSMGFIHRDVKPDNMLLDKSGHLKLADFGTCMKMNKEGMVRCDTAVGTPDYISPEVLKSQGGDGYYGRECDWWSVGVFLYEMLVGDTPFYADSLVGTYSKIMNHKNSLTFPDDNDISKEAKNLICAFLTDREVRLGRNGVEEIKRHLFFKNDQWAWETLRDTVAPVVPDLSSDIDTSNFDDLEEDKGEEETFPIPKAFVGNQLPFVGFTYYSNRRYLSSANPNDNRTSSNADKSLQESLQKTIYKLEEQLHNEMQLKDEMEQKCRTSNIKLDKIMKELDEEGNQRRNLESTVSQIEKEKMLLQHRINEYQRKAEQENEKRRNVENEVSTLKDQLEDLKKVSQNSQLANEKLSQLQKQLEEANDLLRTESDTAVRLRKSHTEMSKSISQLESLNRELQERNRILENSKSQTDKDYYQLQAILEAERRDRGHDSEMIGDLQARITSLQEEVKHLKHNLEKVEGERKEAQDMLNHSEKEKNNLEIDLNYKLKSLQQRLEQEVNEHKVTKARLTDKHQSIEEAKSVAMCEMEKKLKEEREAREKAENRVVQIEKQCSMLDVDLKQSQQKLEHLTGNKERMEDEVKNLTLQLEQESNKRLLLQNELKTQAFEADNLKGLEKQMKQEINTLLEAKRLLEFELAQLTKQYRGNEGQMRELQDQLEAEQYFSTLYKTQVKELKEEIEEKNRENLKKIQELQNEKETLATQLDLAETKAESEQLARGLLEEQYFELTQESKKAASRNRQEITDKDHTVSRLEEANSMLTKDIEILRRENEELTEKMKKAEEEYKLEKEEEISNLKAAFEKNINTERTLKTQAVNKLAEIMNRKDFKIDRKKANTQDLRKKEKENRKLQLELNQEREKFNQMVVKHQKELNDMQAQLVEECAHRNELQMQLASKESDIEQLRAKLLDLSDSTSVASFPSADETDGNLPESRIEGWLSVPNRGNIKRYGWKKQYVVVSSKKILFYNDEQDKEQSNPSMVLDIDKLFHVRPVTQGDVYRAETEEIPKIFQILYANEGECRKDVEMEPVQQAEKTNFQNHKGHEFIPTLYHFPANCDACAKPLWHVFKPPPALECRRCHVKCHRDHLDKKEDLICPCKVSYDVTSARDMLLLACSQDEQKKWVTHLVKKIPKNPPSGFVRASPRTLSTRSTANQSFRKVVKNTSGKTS

Chain of Protein kinase C theta type (Homo sapiens) (Q04759 whole entry, looked up): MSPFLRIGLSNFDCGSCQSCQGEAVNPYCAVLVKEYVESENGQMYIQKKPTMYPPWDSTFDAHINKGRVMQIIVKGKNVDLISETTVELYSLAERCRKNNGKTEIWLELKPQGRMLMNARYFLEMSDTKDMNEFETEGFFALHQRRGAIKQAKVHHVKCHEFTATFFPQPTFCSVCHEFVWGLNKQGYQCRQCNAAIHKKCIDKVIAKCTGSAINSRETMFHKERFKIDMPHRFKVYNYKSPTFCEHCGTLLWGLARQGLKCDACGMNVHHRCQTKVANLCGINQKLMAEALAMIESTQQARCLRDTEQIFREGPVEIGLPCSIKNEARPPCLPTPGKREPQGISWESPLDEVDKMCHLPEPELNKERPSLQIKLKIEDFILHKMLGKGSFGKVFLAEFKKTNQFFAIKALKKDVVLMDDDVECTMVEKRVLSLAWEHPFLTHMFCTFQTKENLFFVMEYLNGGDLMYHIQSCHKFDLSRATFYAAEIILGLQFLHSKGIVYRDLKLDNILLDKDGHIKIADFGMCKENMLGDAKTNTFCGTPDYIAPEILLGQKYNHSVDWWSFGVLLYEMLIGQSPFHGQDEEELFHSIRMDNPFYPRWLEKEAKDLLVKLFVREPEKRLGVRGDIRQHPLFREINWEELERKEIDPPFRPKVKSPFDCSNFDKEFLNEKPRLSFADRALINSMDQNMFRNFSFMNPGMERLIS
Chain of Protein kinase C beta type (Homo sapiens) (P05771 2-671 limits assumed): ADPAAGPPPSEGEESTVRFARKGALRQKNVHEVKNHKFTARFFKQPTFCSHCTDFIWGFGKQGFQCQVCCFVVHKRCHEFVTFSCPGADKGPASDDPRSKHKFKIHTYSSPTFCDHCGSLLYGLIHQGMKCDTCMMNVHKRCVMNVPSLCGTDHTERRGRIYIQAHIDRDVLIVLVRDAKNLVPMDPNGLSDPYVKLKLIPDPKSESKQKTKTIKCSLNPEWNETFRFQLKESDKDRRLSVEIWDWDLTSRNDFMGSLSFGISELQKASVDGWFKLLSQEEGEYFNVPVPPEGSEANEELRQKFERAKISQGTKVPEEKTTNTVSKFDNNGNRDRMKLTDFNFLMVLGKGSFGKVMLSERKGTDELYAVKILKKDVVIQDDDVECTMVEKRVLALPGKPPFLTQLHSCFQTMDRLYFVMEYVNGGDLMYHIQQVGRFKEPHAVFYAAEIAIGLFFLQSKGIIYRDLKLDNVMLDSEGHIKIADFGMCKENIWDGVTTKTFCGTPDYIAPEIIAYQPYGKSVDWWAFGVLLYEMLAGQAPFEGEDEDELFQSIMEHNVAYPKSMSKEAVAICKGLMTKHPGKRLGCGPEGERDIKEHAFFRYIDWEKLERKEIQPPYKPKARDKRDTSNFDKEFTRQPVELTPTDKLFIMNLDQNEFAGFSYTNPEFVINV

For orientation: inhibition means the share of the control response that was lost under treatment. The low end stands for a response near the control, the high end for a response far below the control. As for `O=C(Nc1n[nH]c2cc(-c3ccccc3)ccc12)C1CC1`, the inhibition in [1] came to 1.52%; in [2], 2.86%; in experiment [3], 3.51%; in experiment [4], 2.7%; in experiment [5] it was 1.97%; in experiment [6] it was 1.8%. Moreover, the inhibition in experiment [7] was found to be 3.32%; in experiment [8], 4.43%; in experiment [9] it was 5.64%; in experiment [10], 4.79%; in [11], 5.1%; in experiment [12] it was 5.75%. The inhibition in experiment [13] came out at 6.47%; in experiment [14] it was 3.2%; in experiment [15], 3.14%; in experiment [16], 1.66%; in experiment [17] it was 2.57%; in [18] it was 1.37%. In addition, the values for the inhibition in experiment [19] and in [20] were 0.63% and 1.2%, respectively.

For the origin of these results see ChEMBL document CHEMBL1961873, “Compounds: GSK PKIS; Assays: Nanosyn kinase panel” (2012).
